CHX counter = affects cycloheximide protein synthesis inhibition readout, counter-screen; cell reporter, cycloheximide protein synthesis inhibition counterscreen; max response, %; actives 12% (n = 300,000); AID 2314; in the data active = max response mostly above about 13%, no sharp cut-off; inactive = mostly below about 14%; also: read at 38.3 µM for the half of the compounds with a filed dose; 0% is about no effect
Pf growth 96h = inhibits malaria parasite growth, 96 h | actives 6.9% (n = 320,000) | AID 504834 | Potency, µM (doses to about 28.7 µM), for inactives: at the highest dose activity change, negative = inhibition, most hits filed as inhibitors | P. falciparum luciferase reporter growth, 96 h; also: potency is read from the fitted curve at half-maximal effect; % is scaled to controls: 0 for no effect and ±100 for the full control effect
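Delayed-death screen, second-generation endpoint: infected erythrocytes, 2% hematocrit, 0.05% parasitemia final; 96 hours at 37 C, 5% CO2; luciferase detection reagent; luminescence decrease equals reduced growth.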
Shiga toxin inh = Shiga toxin inhibition. Vero cells, Shiga toxin protein synthesis inhibition reporter. inhibition, % at 38.7 µM. actives 9.2% (n = 290,000). AID 2315; in the data active = inhibition mostly above about 28%, no sharp cut-off; inactive = mostly below about 43%; also: 0% is about no effect
NS1 function inh = blocks influenza NS1 protein function; Potency, µM (series often up to 46.1 µM), for the others: top-dose activity, positive = more growth; actives 0.4% (n = 270,000); calls by dose curve; also: potency is read from the fitted curve at half-maximal effect; actives are rising curves; nearly all actives have a fitted effect of over 50% in size
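In this qHTS, NS1 from influenza A is expressed in budding yeast, where it slows growth. Cells are switched from glucose to 2% galactose medium (pH 6.0, -URA), treated with compound, and growth recovery is read at OD600.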
Pf growth 48h = P. falciparum growth inhibition at 48 hours (one generation). Potency, µM (highest dose often 28.7 µM), for inactives: at the highest dose activity change, negative = inhibition, hits mostly inhibitors. actives 5.9% (n = 310,000). P. falciparum luciferase growth in erythrocytes, 48 h. AID 504832; also: potency is read from the fitted curve at half-maximal effect; % is scaled to controls: 0 for no effect and ±100 for the full control effect
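Cell-based growth assay: transgenic P. falciparum expressing firefly luciferase, cultured in red cells within RPMI 1640 containing 0.5% w/v Albumax, 24 mM bicarbonate and gentamycin. A drop in luciferase activity indicates inhibition.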
* = called active by the depositor; ? = inconclusive; · = not tested or not shown; + = active, no number; [ ] = another dose, or the depositor's remark. The list is not random: actives were taken first. Their share in the collection is about 21%. Unless noted, calls follow the shape of the dose curve; as a rule, active = well fitted inhibition curve with a large enough effect; inconclusive = small, poorly fitted or top-dose-only effect, or another doubt; inactive = no such curve, though single readings can be large or run the other way.

SMILES	CHX counter	Pf growth 96h	Shiga toxin inh	NS1 function inh	Pf growth 48h
CCCCC(=O)OCC(=O)c1ccc(OCC)cc1	58*	?	22*	-2%	19%
O=C(CSc1ccccn1)NC1CCCC1	7	?	14	·	37%
Cc1cc(NC(=O)c2noc3c2CCCC3)n(-c2ccccc2)n1	1	310%	7	-15%	13%
Cc1ccc(OCC(=O)Nc2cc(S(=O)(=O)N3CCCCC3)ccc2N2CCN(C)CC2)c(C)c1	·	1.5µM*	·	·	2.3µM*
Cc1cc(C)c2cc(C(c3nnnn3CC3CCCO3)N3CCN4CCCC4C3)c(=O)[nH]c2c1 (stereo not given)	-4	-2%[5.75 µM]	-3	?	15µM*
COC(=O)c1cc(OC)c(OC)cc1NC(=O)c1cc(OC)cc(OC)c1	-2	18%	-17	-2%	?
O=C(N/N=C/c1ccccn1)c1cccc(S(=O)(=O)N2CCCC2)c1	-3	11%	-1	-8%	-15%
O=C(Nc1ccc(Oc2cccnc2)cc1)c1cccc([N+](=O)[O-])c1	16*	-4%	44*	-7%	59%
COc1ccc(/C=N/NC(=S)Nc2ccccc2)cc1COc1ccc(Br)cc1	9	3.7µM*	36	-25%	?
Cn1nccc1C(=O)N1CCN(c2ccccc2F)CC1	10	27%	-34	5%	-7%
COCCNC(=O)c1ccc2c(c1)CCN2S(C)(=O)=O	0	5%	-11	·	?
CCCCOC(=O)c1ccc(NC(=O)COC(=O)c2ccc3ncsc3c2)cc1	·	72%	·	·	-22%
CCC(=O)Nc1ccc(-c2ccc(N3CCN(C)CC3)nn2)cc1	26*	29%	35*	10%	27%
O=C(Nc1nc2ccccc2[nH]1)c1cccc(F)c1	24*	-55%	58*	-8%	2%
COc1ccc(NC(=O)NC2CCCc3ccccc32)cc1 (stereo not given)	16*	12%	19	5%	21%
COc1cccc(-c2nc(NC(C)(C)C)c3ccccc3n2)c1O	-2	?	9	6%	10µM*
COC(=O)c1cc(NC(=O)C2CC=CCC2C(=O)O)cc(C(=O)OC)c1 (stereo not given)	-2	·	-3	6%	5%
CCOC(=O)c1c(C)[nH]c(C(=O)CSc2ccc(Cl)cc2)c1C	22*	·	89*	-5%	93%
O=C(O)Cc1c(C(=O)O)nnn1-c1cccc(C(F)(F)F)c1	1	?	16	2%	-15%
CN(C)c1cccc(C(=O)Nc2nc3ccccc3[nH]2)c1	15*	-62%	44	-14%	-62%
Fc1ccc(C2CC(c3cccs3)=NN2C(=S)Nc2ccccc2)cc1 (stereo not given)	1	?	-6	15%	?
Cc1ccc(NC(=O)Cn2ncc3ccccc32)c(Cl)c1	52*	15%	55*	-3%	-7%
COCCN1CCC(CNCc2cn(-c3cc(C)ccc3C)nc2-c2ccccc2)C1 (stereo not given)	4	?	1	2%	4.7µM*
O=C(CCCN1C(=O)/C(=C\c2cccs2)SC1=S)Nc1ccc(C(=O)O)cc1	-6	?	-8	·	-8%
COC(=O)c1ccc(NC(=O)CCn2c(=O)oc3ccccc32)cc1	29*	·	40*	-8%	-7%
SMILES	CHX counter	Pf growth 96h	Shiga toxin inh	NS1 function inh	Pf growth 48h
CCNc1nc(Oc2ccc(C(=O)OCC)cc2)nc(SC)n1	-4	6%	-19	-32%	12µM*
COc1ccc(C2(O)CCN(CCCCOc3ccccc3)CC2)cc1	-4	?	-8	1%	0%
CCCCNC(=O)NNC(=O)c1ccc(F)cc1	-3	-22%	-2	-18%	-16%
CCN(CC)CCNC(=O)c1ccc(NC(=O)c2ccc(C(=O)c3ccccc3)cc2)cc1	·	10µM*	·	·	5.9µM*
CC1CCCCN1C(=O)c1ccc(OC2CCN(S(=O)(=O)N(C)C)CC2)cc1 (stereo not given)	26*	17%	26	-4%	-13%
C=CCn1c(O)c(N=NC(=O)c2cccnc2)c2cc(Br)ccc21	-2	?	-14	6%	?
COc1ccccc1Oc1cc(-n2nc(C)cc2C)ncn1	-2	14%	0	-11%	7%
CCOc1ccc(C(=O)Nc2cc(NC(=O)c3ccc(OCC)c(Cl)c3)cc(C(=O)O)c2)cc1Cl	-3	25%	-3	2%	4%
COc1ccccc1C(=O)NC(=O)COc1ccc([N+](=O)[O-])cc1	·	21%	·	·	2%
Cc1cccc(C(=O)Oc2ccc(/C=N/NC(=O)Cc3ccc([N+](=O)[O-])cc3)cc2)c1	12	13%	-9	-1%	17%
O=c1[nH]c(=O)n(C2CCCO2)cc1Br (stereo not given)	-4	·	-23	2%	?
O=[N+]([O-])c1ccc(NC(=S)NCc2ccc(F)cc2)cc1	2	4.1µM*	1	-130%	?
C/C(=N\OCC(=O)NCC(F)(F)F)c1cc2ccccc2o1	53*	56%	71*	1%	89%
CCc1nnc(NC(=O)c2ccc(-c3ccccc3F)o2)s1	22*	?	28	·	19%
COc1ccc(CC2c3cc(OC)c(OC)cc3CCN2C)cc1O (stereo not given)	-5	-6%	-13	-27%	8%
O=P(O)(O)C(O)(Cc1cccnc1)P(=O)(O)O	·	24%	·	·	-5%
CC(=O)c1ccc(NC(=S)N2c3ccccc3CC2C)cc1 (stereo not given)	23*	?	18	·	13%
S=C(Nc1ccc(Cl)c(Cl)c1)NC1CCCCC1	56*	0%	+	-30%	13µM*
Cc1ccc(S(=O)(=O)N2CCCCC2c2cccnc2)c(C)c1C (stereo not given)	0	0.33µM*	-3	-10%	?
C/C(=N\Nc1nc2ccccc2[nH]1)c1ccc([N+](=O)[O-])cc1	7	0.066µM*	-8	?	0.19µM*
COC(=O)c1ccc2c(c1)N(C)CCS2	-1	?	8	-7%	-6%
CCN(CC)S(=O)(=O)c1ccc(S(=O)(=O)NCC2CCCO2)cc1 (stereo not given)	1	?	-6	9%	0%
Cc1ccc(C=Nc2ccccc2C(N)=O)s1	13	51%	-3	-2%	10%
O=C(N/N=C/c1ccc(N2CCOCC2)cc1)C1COc2ccccc2O1 (stereo not given)	15	24%	-5	-13%	-1%
CCN(C(=O)CSc1nnc(Cc2cccc3ccccc23)n1N)C1CCS(=O)(=O)C1 (stereo not given)	10	-5%	-12	7%	?
Cn1c2ccccc2c2ncn(CCCN3CCOCC3)c(=O)c21	7	·	43	9%[9.22 µM]	4%
COc1cccc(NC(=S)N(CCc2nc3cc(C)c(C)cc3[nH]2)Cc2cccnc2)c1	-1	12µM*	-7	0%	?
Cn1c(=O)[nH]c(=O)c2c1nc(Br)n2CC(O)COc1ccc(Cl)cc1 (stereo not given)	-8	-41%[1.15 µM]	-7	0%	-5%
CN(C)c1nnnn1-c1ccc(Oc2ncc(C(F)(F)F)cc2Cl)cc1	9	?	14	·	-21%

Assay outcomes deposited in PubChem BioAssay by National Center for Advancing Translational Sciences (NCATS).
